Experimental data taken from PubChem BioAssay (NCI).
About 83,000 compounds went through this panel and 20% of them were active in at least one assay; those are over-represented in the sample as a whole.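 Single-concentration screen, 48 h exposure, 96-well plates. Endpoint: percent growth. Below 10 = active.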 Values without a mark were called inactive. Activity calls are given as the source filed them.

What was measured:
Experiment in all cases: NCI-60 one-dose screen, 48 h (100 = growth as untreated, 0 = no growth, -100 = all killed)
Conditions in all cases: 10 µM
SK-MEL-2 melanoma = test system: SK-MEL-2 melanoma
EKVX NSCLC = test system: EKVX NSCLC
SN12C renal = test system: SN12C renal
UO-31 renal = test system: UO-31 renal
TK-10 renal = test system: TK-10 renal
ACHN renal = test system: ACHN renal
CAKI-1 renal = test system: CAKI-1 renal
A498 renal = test system: A498 renal
CCRF-CEM leukemia = test system: CCRF-CEM leukemia
MOLT-4 leukemia = test system: MOLT-4 leukemia

Compound | growth (SK-MEL-2 melanoma) | growth (EKVX NSCLC) | growth (SN12C renal) | growth (UO-31 renal) | growth (TK-10 renal) | growth (ACHN renal) | growth (CAKI-1 renal) | growth (A498 renal) | growth (CCRF-CEM leukemia) | growth (MOLT-4 leukemia)
O=[N+]([O-])c1ccc(-c2nc(-c3ccccc3)c(-c3ccccc3)n2-c2ccc(S(=O)(=O)Nc3ncccn3)cc2)cc1 | 69.4% | 22.8% | 38.9% | 22.1% | 66% | 50.1% | 29% | 79.3% | 20.8% | 26.2%
COc1ccc(-c2cc(-c3cc(C(=O)c4ccccc4)n4ccc(C)cc34)nc(N)c2C#N)cc1 | 84.8% | 81.2% | 70% | 65% | 92.4% | 56.4% | 69.9% | 127% | 98.3% | 93.8%
N#Cc1ccc(-c2nn(-c3ccc(C(=O)O)cc3)cc2CNc2cc(Cl)cc(Cl)c2)cc1 | 81.7% | 63.3% | 50.9% | 33.2% | 111% | 55.3% | 63% | 103% | 13.7% | 15.8%
O=C(N/N=C/c1ccc(-c2cccc([N+](=O)[O-])c2)o1)c1[nH]c2ccc(Br)cc2c1-c1ccccc1 | 22.8% | 54.4% | 3.81% (active) | 38.9% | 40.4% | 22.9% | 21.4% | 77.9% | -2.99% (active) | 4.53% (active)
Cc1ccc(-c2nc(Nc3ccc(S(N)(=O)=O)cc3)c3ccccc3n2)cc1 | 99.9% | 65.9% | 68.7% | 54.5% | 104% | 42.8% | 36.5% | 61.3% | 25.7% | 11.2%
O=C(Nc1ccc(Cl)c([N+](=O)[O-])c1)Nc1ccc(Cl)c([N+](=O)[O-])c1 | 30.7% | 17.8% | 1.65% (active) | -2.65% (active) | 48.3% | 4.21% (active) | 8.32% (active) | 20.1% | 14.2% | 21.7%
CCOP(=O)(OCC)O[C@H]1CC[C@]2(C)[C@H]3CC[C@@H]4[C@@H]([C@](C)(O)CCC=C(C)C)CC[C@@]4(C)[C@]3(C)CC[C@H]2C1(C)C | 17.1% | 28.2% | -51.7% (active) | 24.8% | 36.6% | 28% | 25.2% | 52.5% | -21.2% (active) | -15.5% (active)
O=C(Nc1ccc(I)cc1F)c1cc(-c2ccc(F)cc2F)ccc1O | -39.9% (active) | 0.815% (active) | -4.86% (active) | -0.556% (active) | 19.9% | -5.83% (active) | -21% (active) | -21.3% (active) | 7.55% (active) | -0.655% (active)
COc1ccc(-c2cc(C(=O)N=Nc3c(O)[nH]c4ccccc34)c3ccccc3n2)cc1 | 64.9% | -12.7% (active) | -38.8% (active) | 24.5% | 19.2% | -64.2% (active) | -58.8% (active) | 112% | 49% | 45.1%
O=C(NCCCCCCCCCC[P+](c1ccccc1)(c1ccccc1)c1ccccc1)c1ccc(-n2nc(-c3ccccc3O)nc2-c2ccccc2O)cc1 | -79.6% (active) | -90% (active) | -76.4% (active) | -84.3% (active) | -91.1% (active) | -98.6% (active) | -68.5% (active) | -75.1% (active) | 4.27% (active) | -10.4% (active)
O=C1Nc2ccc(F)cc2/C1=C/c1cccc(OCc2ccccn2)c1 | 46.6% | 28.3% | 9.51% (active) | 34% | 80.9% | 37.9% | 17.2% | 87.3% | 3.93% (active) | 12.1%
O=C(CSc1nnc(-c2c[nH]c3ccccc23)n1-c1ccccc1)c1ccccc1 | 91.9% | 68.4% | 44.7% | 55.5% | 72% | 60.5% | 53.2% | 106% | 91.4% | 90.6%
CN(C(=O)c1ccc(C(C)(C)C)cc1)c1sc2c(c1C#N)CCC(=O)C2 | 97.7% | 68.9% | 17.1% | -98.5% (active) | 23% | -45.8% (active) | 36.9% | 97.6% | 8.93% (active) | 29.8%
CN1CCN(Cc2ccc(NC(=O)c3cncc(C#Cc4cnc5ccc(N[C@H]6CCOC6)nn45)c3)cc2C(F)(F)F)CC1 | -94.3% (active) | -99.4% (active) | -93.1% (active) | -95.6% (active) | -69.8% (active) | -100% (active) | -96.7% (active) | -94.7% (active) | -2.23% (active) | -9.84% (active)
OCCNc1oc(-c2ccccc2)nc1[P+](c1ccccc1)(c1ccccc1)c1ccccc1 | -31.8% (active) | 23.8% | 2.4% (active) | 71.8% | 32.4% | 84.4% | 75.1% | 74.6% | 9.78% (active) | 10.2%
COc1cccc(COc2ccc(/C=C3\Oc4cc(O)ccc4C3=O)cc2)c1 | 87% | 70.9% | 66.1% | -64.7% (active) | 2.68% (active) | -32.1% (active) | -23% (active) | 131% | 74.9% | 52.1%
O=C(N=Nc1c(O)[nH]c2ccc(Br)cc12)c1ccc2nc(-c3ccccc3)[nH]c2c1 | -89.7% (active) | -4.61% (active) | -94.4% (active) | 27.3% | -25.5% (active) | -47.3% (active) | 16.8% | -55.3% (active) | -16% (active) | -29% (active)
Cc1ccc(-c2nc(Nc3ccccc3C(=O)O)c3ccccc3n2)cc1 | 5.75% (active) | 13.1% | 22.2% | 12.6% | 58.9% | 7.89% (active) | 21.1% | 21.6% | 12.8% | 10.9%
O=C(NO)c1ccc(-c2nc3ccc4[nH]ncc4c3c3c2CCCC3)cc1 | -89.7% (active) | -19.4% (active) | -13.8% (active) | -15.8% (active) | 20.2% | 2.16% (active) | -0.924% (active) | -49.1% (active) | 5.08% (active) | 3.76% (active)
Cc1ccc(/C=C/C(=O)c2ccc(NC(=O)CSc3nnc(-c4c[nH]c5ccccc45)n3-c3ccccc3)cc2)cc1 | 90.5% | 77% | 76.1% | 55.3% | 107% | 78.3% | 80.6% | 111% | 93.7% | 68.3%
CN(C)c1ccc(/C=C/c2nc3ccccc3c(=O)n2CC(=O)Nc2ccc(Cl)cc2)cc1 | 94.9% | 80% | 76.4% | 87.4% | 83.1% | 43.3% | 53.1% | 76.1% | 88.6% | 74.7%
COC(=O)CC1CC1C1Cc2c(nc(N(C)S(C)(=O)=O)nc2C(C)C)-c2ccc(F)cc21 (stereo not given) | 80.9% | 87% | 94.9% | 71.5% | 114% | 86.6% | 52.1% | 117% | 61.5% | 38.6%
O=c1[nH]c2ccccc2cc1CSc1ccc(Nc2nccc(-c3ccc4ccccc4c3)n2)cc1 | 96.5% | 68.1% | 54.1% | 93.7% | 78.8% | 79.5% | 72.6% | 82% | 79.9% | 75.1%
Clc1ccc2c(N/N=C/c3c[nH]c4ccc(Br)cc34)ccnc2c1 | -93% (active) | -93% (active) | -56.3% (active) | -95.8% (active) | -67.2% (active) | -90.8% (active) | -94% (active) | -77% (active) | -7.03% (active) | -48.7% (active)
CN1CCN(Cc2ccc(C(=O)Nc3cccc(Nc4ccc5cc(O)ccc5n4)c3)cc2C(F)(F)F)CC1 | -95% (active) | -40.7% (active) | -64% (active) | -36.8% (active) | 24% | -56.8% (active) | -28% (active) | 148% | -37.1% (active) | -41.1% (active)
CCCn1c(=O)c2[nH]c(-c3ccc(OCc4nc5ccc(C)cc5[nH]4)cc3)nc2n(CCC)c1=O | 52.1% | 9.33% (active) | -5.67% (active) | -91% (active) | -51.8% (active) | -88.2% (active) | 6.1% (active) | -79.8% (active) | 46.8% | 15.2%
Nc1n[nH]c2cccc(C#Cc3cccc(NC(=O)Nc4cc(C(F)(F)F)cc(C(F)(F)F)c4)c3)c12 | -96.8% (active) | -30.3% (active) | -85.9% (active) | -52.5% (active) | -3.32% (active) | -25.4% (active) | -15.6% (active) | -17.4% (active) | -1.88% (active) | -1.46% (active)
